Results filed as inconclusive are left out. Entries that show only a call come without a potency. Activity calls are given as the source filed them. The call rests on the fitted dose curve; in most records, active means well fitted cell-killing curve with a large enough effect in the repeat runs; inconclusive means weak or mixed curves, or effect the other way; inactive means flat fitted curve, though single readings scatter.

Data on 40 molecules can be found in PubChem BioAssay (Tox21).

The nature of the assay: qHTS assay to identify small molecule agonists of the TGF-beta/Smad signaling pathway - cell viability counter screen (AID 1346829). Further: top concentration of the series differs between compounds; nearly all actives have a fitted effect of over 45% in size. Conditions: SBE-bla HEK293T viability, CellTiter-Glo luminescence, 5 h; series mostly up to 76.8 µM. The text has this: National Center for Advancing Translational Sciences [NCATS]
NIH Chemical Genomics Center [NCGC]
U.S. Environmental Protection Agency [EPA]
National Institutes of Environmental Health Sciences [NIEHS]
National Toxicology Program [NTP]
U.S. Food and Drug Administration [FDA]
Transforming growth factor beta (TGF-beta) superfamily consists of a large number of structurally related dimeric proteins that act as hormones or local mediators in regulating a wide range of biological functions. This superfamily includes TGF-betas themselves, the bone morphogenetic proteins (BMPs) and the activins. These ligands induce oligomerization of serine/threonine receptor kinases and phosphorylate the cytoplasmic signaling molecules of Smad protein family. CellSensor SBE-bla HEK 293T cell line (Life Technologies, Carlsbad, CA), responsive to TGF-beta was used to screen Tox21 10K compound library for identification of agonists/antagonists of the Smad signaling pathway. This cell line contains a beta-lactamase reporter gene under control of the Smad binding element (SBE) stably integrated into HEK 293T cells. Also cytotoxicity of the compounds was tested in parallel by measuring the cell viability using CellTiter-Glo assay system in the same wells.
Tox21 Assay Protocol Summary:
SBE-bla HEK 293T cells were dispensed at 4,000/well in 6 uL of assay medium into black wall/clear-bottom 1536-well plates using a Multidrop Combi (ThermoFisher Scientific, Waltham, MA) dispenser. After the assay plates were incubated at 37 C and 5% CO2 for an overnight, 23 nL of compounds dissolved in DMSO, positive controls or DMSO only was transferred to the assay plate by a Pintool station (Kalypsys, San Diego, CA). The assay plates were incubated at 37 C and 5% CO2 for 5 hr. One uL of LiveBLAzer B/G FRET substrate (Life Technologies) was added using a Flying Reagent Dispenser (FRD, Aurora Discovery, San Diego, CA) and the plates were incubated at room temperature for 2 hr. Fluorescence intensity (405 nm excitation, 460 nm and 530 nm emissions) was measured using an Envision plate reader (PerkinElmer, Shelton, CT). For cytotoxicity read, 4 uL of CellTiter-Glo reagent (Promega Corporation, Madison, WI) was added to each well of the assay plates using FRD. After 30min incubation at room temperature, the luminescence intensity was measured using ViewLux plate reader (PerkinElmer).
For orientation: In qHTS, concentration-response curves come from the screen itself.
In the case of `Cc1[nH]cnc1CN1CCc2c(c3ccccc3n2C)C1=O`, the Potency result was “inactive”.

Consider `C=C(C)C(=O)OCCCCCCCCCCCCC`, for which the Potency result is “inactive”.

Regarding `O[C@@H]1CO[C@H]2[C@@H]1OC[C@@H]2O`, the Potency result was “inactive”.

Take `CCCCCCCCCI`: the Potency result is “inactive”.

As for `C[C@]1(Cn2ccnn2)[C@H](C(=O)O)N2C(=O)C[C@H]2S1(=O)=O`, the Potency result is “inactive”.

Turning to `Cc1cc(O)c(C)c(C)c1O`, the Potency result is “inactive”.

For `CC(=O)NC1(c2cccc(F)c2)CCN(CC[C@@]2(c3ccc(Cl)c(Cl)c3)CN(c3ccccc3)C(=O)CO2)CC1`, the Potency result was “inactive”.

`O=C=Nc1ccc(Cl)c(Cl)c1`: the Potency result was “inactive”.

On to `O=Cc1c2ccccc2c(Cl)c2ccccc12`, for which the Potency entry is “inactive”.

`C1COC1`: the Potency entry is “inactive”.

For the molecule `CC(CO)CO`, the Potency result was “inactive”.

Regarding `N#CCc1ccc(Cl)cc1Cl`, the Potency entry is “inactive”.

Take `CC1(C)[C@@H](OC(=O)CCC(=O)O)CC[C@]2(C)[C@H]3C(=O)C=C4[C@@H]5C[C@@](C)(C(=O)O)CC[C@]5(C)CC[C@@]4(C)[C@]3(C)CC[C@@H]12`: the Potency entry is “inactive”.

On to `CCCCCCCCC(CCCCCC)C(=O)O` (stereo not given), for which the Potency entry is “inactive”.

For the molecule `Cc1ccc(Cl)c(Nc2ccccc2C(=O)O)c1Cl`, the Potency entry is “inactive”.

In the case of `CCCCC(CC)COP(=O)(O)O` (stereo not given), the Potency result was “inactive”.

On to `COc1cc(C(=O)NCCCCCC(=O)O)cc(OC)c1OC`, for which the Potency entry is “inactive”.

`CCOc1ccccc1O[C@H](c1ccccc1)[C@H]1CNCCO1`: the Potency entry is “inactive”.

As for `C=CC(=O)OCC1CC2CC1C1CCC(COC(=O)C=C)C21` (stereo not given), the Potency result is “inactive”.

Regarding `CS(=O)(=O)c1ccc(-c2cn3ccccc3n2)cc1`, the Potency result is “inactive”.

As for `NCCNCCO`, the Potency entry was “inactive”.

Take `C=CC(=O)[O-].C=CC(=O)[O-].[Zn+2]`: the Potency result is “inactive”.

For the molecule `CCCCCCCCN`, the Potency entry was “inactive”.

For `CN(C)CCC=C1c2ccccc2C=Cc2ccccc21`, the Potency result is “inactive”.

Consider `Nc1ccc(N=Nc2ccccc2)c(N)c1`, for which the Potency result was “inactive”.

Take `Cc1ccc(CO)cc1`: the Potency entry is “inactive”.

Turning to `O=C=Nc1cccc(C(F)(F)F)c1`, the Potency entry is “inactive”.

For the molecule `Cc1c(C)c2c(c(C)c1OC(=O)CCC(=O)OCCO)CC[C@@](C)(CCC[C@H](C)CCC[C@H](C)CCCC(C)C)O2`, the Potency entry was “inactive”.

As for `COc1cc(N)c(Cl)cc1C(=O)NC1CCN(CCCOc2ccc(F)cc2)CC1OC` (stereo not given), the Potency result is “inactive”.

For `Cc1cc2c(OCC(CNC(C)(C)C)OC(=O)c3ccccc3)cccc2[nH]1` (stereo not given), the Potency result was “inactive”.

For the molecule `C[C@]12CC[C@@H]3c4ccc(O)cc4CC[C@H]3[C@@H]1CC[C@@H]2OC(=O)CCC1CCCC1`, the Potency result was “inactive”.

As to `CC(C)C=O`, the Potency entry is “inactive”.

Regarding `O=c1[nH]c2ccc(Cl)cc2o1`, the Potency result is “inactive”.

Turning to `O=C(/C=C/c1ccccc1)OCCc1ccccc1`, the Potency result is “inactive”.

As for `CCn1cc(C(=O)O)c(=O)c2cc(F)c(N3CCNCC3)cc21`, the Potency result is “inactive”.

With `CCOC(=O)c1ccc(I)cc1`, the Potency result was “inactive”.

Regarding `CC(=O)[C@H]1[C@H](C#N)C[C@H]2[C@@H]3CC=C4C[C@@H](O)CC[C@]4(C)[C@H]3CC[C@@]21C`, the Potency entry was “inactive”.

As to `CC/C=C1/OC(=O)c2ccccc21`, the Potency entry is “inactive”.

With `C[C@H]1C[C@H](O)c2ccsc2S1(=O)=O`, the Potency result is “inactive”.

As to `C=C1C[C@@]23CC[C@H]4[C@@](C)(CCC[C@@]4(C)C(=O)O[C@@H]4O[C@H](CO)[C@@H](O)[C@H](O)[C@H]4O)[C@@H]2CC[C@]1(O[C@@H]1O[C@H](CO)[C@@H](O)[C@H](O[C@@H]2O[C@H](CO)[C@@H](O)[C@H](O)[C@H]2O)[C@H]1O[C@@H]1O[C@H](CO)[C@@H](O)[C@H](O)[C@H]1O)C3`, the Potency entry is “inactive”.
